Assay [1] relates to Aerobactin synthetase IucA (Klebsiella pneumoniae). The assay can be described thus: inhibition of K. pneumoniae IucA enzyme – biochemical, Tocris library, absorbance (AID 1345561).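 Further: 100% = enzyme without compound and 0% = no enzyme.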 The following applies: purified IucA enzyme assay, absorbance (OD) read-out; stronger effect = lower value;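 tested at 8 µM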.
Assay [2] can be described thus: viability loss with induced miR-34 in A549 – imaging, A549 dox-inducible miR-34, nuclei and caspase counts, primary screen (AID 1347080;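 active means compounds whose cell count with miR-34 switched on is under 0.7 times the count with it off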). Particulars: A549 miR-34 inducible, Hoechst nuclei count, 48 h.
Assay [3] in a line: galactose survival enhancers in mitochondrial complex I cybrids – cell-based, galactose medium, ATP luminescence, primary screen (AID 1645843;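 active means z-score of at least 1.8 in each of two replicates, scored against plate mean and spread of sample wells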;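 further: positive z means more ATP and so rescue of galactose-driven cybrid death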). Particulars: complex I mutant cybrid cells, 72 h, stronger effect = higher value.
Assay [4] can be described thus: compounds altering circadian rhythm period length – cell-based, LOPAC library, luminescence reporter (AID 2774).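 Further: values are relative to mean of DMSO wells on each plate.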 The following applies: circadian reporter cells, at 7 µM, actives lie on both sides.
Setting [5] is: stronger effect = lower value, cell number ratio, induced over uninduced.
[6] abbreviates: measured here: relative caspase fold change +Dox/-Dox.
The mark [7] stands for this setting: measured here: total cells with miR-34 induction, stronger effect = lower value.
The mark [8] stands for this setting: measured here: total cells without miR-34 induction.

Each structure is given as a SMILES string. Values joined by “and” are separate entries in the source; they are usually repeats but may differ in a detail not shown here. Identical values can stand only once. Active and inactive are the calls of the source. Unless noted, how the calls were made is not given here.

With `Ic1cncc(OC[C@@H]2CCN2)c1`, the remaining activity in assay [1] is 118% (inactive). For the same compound, the fold change in assay [2] (setting [5]) was 0.934 (inactive); in assay [2] (setting [6]), 0.549. Also, the values for the cell count in assay [2] (setting [7]) and in assay [2] (setting [8]) were 9660 and 10300, respectively. Also, the z-score in assay [3] is -0.135 (inactive).

On to `NC=Nc1ccc2[nH]c3c(c2c1)C[C@@]1(O)C2Cc4ccc(O)c5c4[C@@]1(CCN2CC1CC1)[C@H]3O5`, for which the remaining activity in assay [1] was 121% (inactive). Further, the fold change in assay [2] (stronger effect = lower value) is 0.975 (inactive); in assay [2] (setting [6]), 1.22. Besides, the cell count in assay [2] (setting [7]) was found to be 9860; in assay [2] (setting [8]), 10100. Also, the z-score in assay [3] is -0.38 (inactive).

Consider `CCCN[C@@H]1CCc2c(OC)cccc2[C@@H]1C`, for which, in assay [1], the remaining activity is 99.1% (inactive). The figures for the fold change in assay [2] (setting [5]) and in assay [2] (setting [6]) were 0.939 (inactive) and 1.14, respectively. Moreover, the cell count in assay [2] (setting [7]) came to 8780; in assay [2] (setting [8]), 9360. Moreover, the z-score in assay [3] was 0.12 (inactive).

Consider `Cc1ncc(CN2CC=C(c3ccccc3)CC2)c(N)n1`, for which the remaining activity in assay [1] is 92.9% (inactive). The fold change was 0.973 (inactive) in assay [2] (setting [5]) and 1.21 in assay [2] (setting [6]). The cell count in assay [2] (setting [7]) is 8940; in assay [2] (setting [8]) it was 9190. Besides, in assay [3], the z-score is -0.505 (inactive).

With `COC(=O)CN1CN(c2ccccc2)C2(CCN(Cc3ccc4ccccc4c3)CC2)C1=O`, the remaining activity in assay [1] was 120% (inactive). In addition, the fold change is 0.912 (inactive) in assay [2] (setting [5]) and 0.824 in assay [2] (setting [6]). For the same compound, the cell count in assay [2] (setting [7]) was 8960; in assay [2] (setting [8]), 9820. In addition, the z-score in assay [3] was 0.375 (inactive).

As for `Cc1nc(N)sc1CCN`, in assay [1], the remaining activity is 88.4% (inactive). In addition, the fold change is 0.919 (inactive) in assay [2] (setting [5]) and 1.01 in assay [2] (setting [6]). Further, the cell count in assay [2] (setting [7]) worked out at 8020; in assay [2] (setting [8]), 8730. The z-score in assay [3] was 0.195 (inactive).

Take `CN1C2CCC1CC(OC(c1ccccc1)c1ccc(Cl)cc1)C2` (stereo not given): in assay [4], the period change was 0.035 h (inactive). Also, the remaining activity in assay [1] was 92.9% (inactive). The fold change in assay [2] (setting [5]) was 0.909 (inactive); in assay [2] (setting [6]), 1.16. Further, the cell count in assay [2] (setting [7]) worked out at 4530; in assay [2] (setting [8]), 4990. Moreover, in assay [3], the z-score is -1.1 (inactive).

Turning to `O=C(O)Cc1cccnc1C(=O)O`, the remaining activity in assay [1] is 108% (inactive). Moreover, the values for the fold change in assay [2] (setting [5]) and in assay [2] (setting [6]) were 0.98 (inactive) and 0.669, respectively. For the same compound, the cell count amounted to 8790 in assay [2] (setting [7]) and 8970 in assay [2] (setting [8]). Also, the z-score in assay [3] is 0.32 (inactive).

Turning to `CNCCc1cnc[nH]1`, the remaining activity in assay [1] was 101% (inactive). Also, the fold change in assay [2] (setting [5]) is 0.965 (inactive); in assay [2] (setting [6]), 0.943. For the same compound, the cell count came to 9430 in assay [2] (setting [7]) and 9770 in assay [2] (setting [8]). For the same compound, in assay [3], the z-score was 0.115 (inactive).

`Oc1ccc2c3c1O[C@H]1c4c(c5ccccc5n4Cc4ccccc4)C[C@@]4(O)C(C2)N(CC2CC2)CC[C@]314`: the remaining activity in assay [1] was 94.5% (inactive). Moreover, the fold change in assay [2] (stronger effect = lower value) is 0.935 (inactive); in assay [2] (setting [6]), 1.27. Also, the cell count amounted to 2600 in assay [2] (setting [7]) and 2780 in assay [2] (setting [8]). The z-score in assay [3] is -1.2 (inactive).

In the case of `O=C(CCCN1CCC2(CC1)C(=O)N(Cc1cccc(F)c1)CN2c1ccccc1)c1ccc(F)cc1`, the remaining activity in assay [1] is 109% (inactive). Besides, the fold change in assay [2] (setting [5]) is 1.27 (inactive); in assay [2] (setting [6]) it was 1. For the same compound, the cell count is 1590 in assay [2] (setting [7]) and 1250 in assay [2] (setting [8]). Further, the z-score in assay [3] was -1.2 (inactive).

For the compound `c1ccc(CCCCN2CCC(c3ccccc3)CC2)cc1`, the remaining activity in assay [1] is 90.6% (inactive). In addition, the fold change was 0.976 (inactive) in assay [2] (setting [5]) and 1.02 in assay [2] (setting [6]). Moreover, the cell count in assay [2] (setting [7]) was found to be 8670; in assay [2] (setting [8]), 8890. In assay [3], the z-score was 0.375 (inactive).

For `CCCCC1(C2CCCC2)Cc2cc(OCCCC(=O)O)c(Cl)c(Cl)c2C1=O` (stereo not given), the remaining activity in assay [1] is 98.2% (inactive). For the same compound, the figures for the fold change in assay [2] (setting [5]) and in assay [2] (setting [6]) were 0.969 (inactive) and 0.91, respectively. Besides, the cell count in assay [2] (setting [7]) was 7490; in assay [2] (setting [8]) it was 7730. Further, in assay [3], the z-score was 3.13 (active).

For the compound `O[C@H]1[C@H](O)[C@@H](O)CN2CC[C@H](O)[C@H]12`, in assay [1], the remaining activity was 107% (inactive). The fold change in assay [2] (stronger effect = lower value) is 0.875 (inactive) and 0.917 (inactive); in assay [2] (setting [6]) it was 1.02 and 1.4. Further, the cell count is 4910 and 9170 in assay [2] (setting [7]); 5610 and 10000 in assay [2] (setting [8]). Also, the z-score in assay [3] is 0.34 (inactive).

One may read the remaining activity as the signal under treatment as a percentage of the control signal.

Values taken from PubChem BioAssay.
